Results as given in PubChem BioAssay AID1159580 (chemical genetic matrix, 2015).
Where “and” joins values, the source holds several entries; their conditions need not be identical. Equal entries are not always repeated. Hit rate of the full screen: of about 5,500 compounds, about 2,000 (36%) were called active. About 18% were inconclusive and are not listed. Cut-off read from the data, not from the text of the source: active = normalized growth mostly below about 0.91 (no sharp cut-off); inconclusive = no clear call, values can overlap the other calls; inactive = mostly above about 0.92. Some of the results follow.

Test: chemical genetic growth profiling, strain panel (AID 1159580);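 note: tested at 20 µM; growth read once vehicle control cultures reached saturation at 30 °C; 1 = growth at the plate median or of vehicle wells; lower values mean less growth of the strain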
Details: growth OD

Measured: normalized growth

NCCCS(=O)(=O)O
inactive: S. cerevisiae deletion strains, locus YKL068W, active compounds read low 0.995 | S. cerevisiae deletion strains, locus YKL085W, strain MDH1 (second series), active compounds read low 0.986 | S. cerevisiae deletion strains, locus YKL085W, strain MDH1, active compounds read low 0.986 | S. cerevisiae deletion strains, locus YKL160W, strain elf1, active compounds read low 1 | S. cerevisiae deletion strains, locus YKL190W, strain CNB1, active compounds read low 0.993 | S. cerevisiae deletion strains, locus YKR001C, strain vps1, active compounds read low 0.994 | S. cerevisiae deletion strains, locus YKR026C, strain gcn3, active compounds read low 1 | S. cerevisiae deletion strains, locus YKR091W, strain srl3, active compounds read low 1.01 | S. cerevisiae deletion strains, locus YLL001W, strain dnm1, active compounds read low 1.03 | S. cerevisiae deletion strains, locus YLL026W, active compounds read low 1.01 | S. cerevisiae deletion strains, locus YLL041C, strain sdh2, active compounds read low 1.01 | S. cerevisiae deletion strains, locus YLR027C, strain aat2, active compounds read low 0.996 | S. cerevisiae deletion strains, locus YLR039C, strain RIC1, active compounds read low 0.986 | S. cerevisiae deletion strains, locus YLR058C, strain SHM2, active compounds read low 0.965 | S. cerevisiae deletion strains, locus YLR102C, strain apc9, active compounds read low 0.993 | S. cerevisiae deletion strains, locus YLR113W, strain HOG1, active compounds read low 0.954 | S. cerevisiae deletion strains, locus YLR221C, strain rsa3, active compounds read low 1.01 | S. cerevisiae deletion strains, locus YLR258W, strain gsy2, active compounds read low 1.01 | S. cerevisiae deletion strains, locus YLR262C, strain YPT6 (second series), active compounds read low 1.02 | S. cerevisiae deletion strains, locus YLR262C, strain YPT6, active compounds read low 1.05 | S. cerevisiae deletion strains, locus YLR268W, strain sec22, active compounds read low 1.04 | S. cerevisiae deletion strains, locus YLR320W, strain mms22, active compounds read low 1.01 | S. cerevisiae deletion strains, locus YLR330W, strain CHS5, active compounds read low 0.983 | S. cerevisiae deletion strains, locus YLR342W, strain FKS1 (second series), active compounds read low 0.99 | S. cerevisiae deletion strains, locus YLR342W, strain FKS1, active compounds read low 1.02 | S. cerevisiae deletion strains, locus YLR357W, strain rsc2, active compounds read low 1.04 | S. cerevisiae deletion strains, locus YLR370C, strain arc18, active compounds read low 1.01 | S. cerevisiae deletion strains, locus YLR371W, strain rom2, active compounds read low 0.934 | S. cerevisiae deletion strains, locus YLR384C, strain iki3, active compounds read low 1.01 | S. cerevisiae deletion strains, locus YLR418C, strain cdc73, active compounds read low 1.01 | S. cerevisiae deletion strains, locus YML016C, strain PPZ1, active compounds read low 0.984 | S. cerevisiae deletion strains, locus YML032C, strain rad52, active compounds read low 0.994 | S. cerevisiae deletion strains, locus YML120C, strain ndi1, active compounds read low 1.02 | S. cerevisiae deletion strains, locus YML124C, strain tub3, active compounds read low 0.987 | S. cerevisiae deletion strains, locus YMR058W, strain fet3, active compounds read low 1.04 | S. cerevisiae deletion strains, locus YMR078C, strain ctf18, active compounds read low 0.999 | S. cerevisiae deletion strains, locus YMR125W, strain sto1, active compounds read low 1.02 | S. cerevisiae deletion strains, locus YMR129W, active compounds read low 1.01 | S. cerevisiae deletion strains, locus YMR205C, strain PFK2, active compounds read low 1.02 | S. cerevisiae deletion strains, locus YMR223W, strain ubp8, active compounds read low 0.96 | S. cerevisiae deletion strains, locus YMR231W, strain pep5, active compounds read low 1.02 | S. cerevisiae deletion strains, locus YMR263W, strain SAP30, active compounds read low 0.977 | S. cerevisiae deletion strains, locus YMR307W, strain GAS1, active compounds read low 0.971 | S. cerevisiae deletion strains, locus YNL067W, strain RPL9B, active compounds read low 1.01 | S. cerevisiae deletion strains, locus YNL071W, strain lat1, active compounds read low 1.03 | S. cerevisiae deletion strains, locus YNL128W, strain TEP1, active compounds read low 0.974 | S. cerevisiae deletion strains, locus YNL153C, strain GIM3, active compounds read low 0.991 and 1.01 | S. cerevisiae deletion strains, locus YNL175C, strain NOP13, active compounds read low 1 | S. cerevisiae deletion strains, locus YNL183C, strain NPR1, active compounds read low 0.937 | S. cerevisiae deletion strains, locus YNL197C, strain WHI3, active compounds read low 1.01 | S. cerevisiae deletion strains, locus YNL209W, strain ssb2, active compounds read low 1.01 | S. cerevisiae deletion strains, locus YNL224C, strain SQS1, active compounds read low 1.01 | S. cerevisiae deletion strains, locus YNL233W, strain BNI4, active compounds read low 0.987 | S. cerevisiae deletion strains, locus YNL248C, strain rpa49, active compounds read low 0.959 | S. cerevisiae deletion strains, locus YNL250W, strain rad50, active compounds read low 0.976 | S. cerevisiae deletion strains, locus YNL271C, strain bni1, active compounds read low 0.999 | S. cerevisiae deletion strains, locus YNL298W, strain CLA4, active compounds read low 0.967 | S. cerevisiae deletion strains, locus YNL307C, strain MCK1, active compounds read low 0.998 | S. cerevisiae deletion strains, locus YNL322C, strain KRE1 (second series), active compounds read low 1.01 | S. cerevisiae deletion strains, locus YNL322C, strain KRE1, active compounds read low 0.987 | S. cerevisiae deletion strains, locus YNR049C, strain mso1, active compounds read low 1.01 | S. cerevisiae deletion strains, locus YNR052C, strain pop2, active compounds read low 0.969 | S. cerevisiae deletion strains, locus YOL006C, strain TOP1, active compounds read low 1.02 | S. cerevisiae deletion strains, locus YOL012C, strain htz1 0.962 | S. cerevisiae deletion strains, locus YOL147C, strain pex11, active compounds read low 0.989 | S. cerevisiae deletion strains, locus YOR001W, strain rrp6, active compounds read low 1.01 | S. cerevisiae deletion strains, locus YOR061W, strain CKA2, active compounds read low 0.965 | S. cerevisiae deletion strains, locus YOR069W, strain VPS5, active compounds read low 0.984 | S. cerevisiae deletion strains, locus YOR070C, strain gyp1, active compounds read low 1.01 | S. cerevisiae deletion strains, locus YOR080W, strain dia2, active compounds read low 1.03 | S. cerevisiae deletion strains, locus YOR083W, strain WHI5 (second series), active compounds read low 1.02 | S. cerevisiae deletion strains, locus YOR083W, strain WHI5, active compounds read low 1 | S. cerevisiae deletion strains, locus YOR106W, strain vam3, active compounds read low 1.01 | S. cerevisiae deletion strains, locus YOR136W, strain idh2, active compounds read low 0.981 | S. cerevisiae deletion strains, locus YOR144C, strain elg1, active compounds read low 0.998 | S. cerevisiae deletion strains, locus YOR184W, strain ser1, active compounds read low 0.983 | S. cerevisiae deletion strains, locus YOR231W, strain MKK1, active compounds read low 0.976 | S. cerevisiae deletion strains, locus YOR265W, strain rbl2, active compounds read low 1.02 | S. cerevisiae deletion strains, locus YOR270C, strain vph1, active compounds read low 1.09 | S. cerevisiae deletion strains, locus YOR290C, strain snf2, active compounds read low 1.01 | S. cerevisiae deletion strains, locus YOR316C, strain cot1, active compounds read low 0.981 | S. cerevisiae deletion strains, locus YPL051W, strain arl3, active compounds read low 1.01 | S. cerevisiae deletion strains, locus YPL055C, strain LGE1, active compounds read low 0.993 | S. cerevisiae deletion strains, locus YPL078C, strain atp4, active compounds read low 1.02 | S. cerevisiae deletion strains, locus YPL106C, strain sse1, active compounds read low 1.01 | S. cerevisiae deletion strains, locus YPL240C, strain hsp82, active compounds read low 1.03 | S. cerevisiae deletion strains, locus YPL241C, strain CIN2, active compounds read low 0.997 | S. cerevisiae deletion strains, locus YPL256C, strain CLN2, active compounds read low 0.964 | S. cerevisiae deletion strains, locus YPR119W, strain clb2, active compounds read low 0.987 | S. cerevisiae deletion strains, locus YPR141C, strain kar3, active compounds read low 0.973 | S. cerevisiae deletion strains, locus YPR163C, strain tif3, active compounds read low 0.998 | S. cerevisiae deletion strains, locus YPR167C, strain met16, active compounds read low 1 | S. cerevisiae deletion strains, strain wtn01, active compounds read low 0.958 | S. cerevisiae strains, strain wild type, active compounds read low 0.984
